Experimental data as given in PubChem BioAssay (NCATS).
Results filed as inconclusive are left out. A number with no mark means an inactive call. The source made the active and inactive calls. The call rests on the fitted dose curve; in most records, active means well fitted inhibition curve with a large enough effect; inconclusive means small, poorly fitted or top-dose-only effect; inactive means no such curve, though single readings can be large or run the other way.

Test: BET inhibitor-based combinations targeting novel dependencies in MECOM-rearranged (r) AML: MV-4-11 cell line (AID 2202233); further: nearly all actives have a fitted effect of over 45% in size;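 on viability, % of control: plate controls were DMSO for no effect and blank wells for full effect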
Settings: MV-4-11 AML viability, CellTiter-Glo luminescence, 48 h; series mostly up to 46 µM; viability, % of control: at the top concentration
In short: (§1)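 Cells were plated at 500 per well and exposed to each drug across an 11-point dose range for 48 hr at standard incubator conditions. Viability was read by CellTiter-Glo luminescence, and activity was expressed as AUC and per-cell-line Z-transformed AUC.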
Potency means the concentration at half of the fitted maximal effect.

SMILES	viability, % of control	Potency
c1coc(CNc2ncnc3nc[nH]c23)c1	91.8%	–
Cc1cccc(-c2nn(C(=S)Nc3ccccc3)cc2-c2ccnc3ccccc23)n1	101%	–
Nc1nc(=O)n([C@H]2C[C@H](O)[C@@H](CO)O2)cc1F	–	14.8 nM (active)
O=C1CN2Cc3c(ccc(Cl)c3Cl)N=C2N1	122%	–
C=C(C)[C@@H]1CC[C@]2(C)CC[C@]3(C)[C@H](CC[C@@H]4[C@@]5(C)CC[C@H](O)C(C)(C)[C@H]5CC[C@]43C)[C@@H]12	123%	–
COc1c(C)cnc(Cn2cnc3c(Cl)nc(N)nc32)c1C	–	118 nM (active)
Cc1c(C)c2c(c(C)c1O)CCC(C)(COc1ccc(CC3SC(=O)NC3=O)cc1)O2 (stereo not drawn)	101%	–

Test: BET inhibitor-based combinations targeting novel dependencies in MECOM-rearranged (r) AML: HNT-34 cell line (AID 2202234); further: nearly all actives have a fitted effect of over 35% in size;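 on viability (% of control): plate controls were vehicle wells for no effect and cell-free wells for full effect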
Settings: HNT-34 AML viability, CellTiter-Glo luminescence, 48 h; series mostly up to 46 µM; viability (% of control): at the top concentration
In short: as §1

SMILES	viability (% of control)	Potency
O=C(O)[C@H](O)[C@@H](O)[C@H](O[C@@H]1O[C@H](CO)[C@H](O)[C@H](O)[C@H]1O)[C@H](O)CO	93.4%	–
CC(=O)SC[C@@H](C)C(=O)N1CCC[C@H]1C(=O)N[C@@H](Cc1ccccc1)C(=O)O	110%	–
CN(C)CC/C=C1/c2ccccc2COc2ccc(CC(=O)O)cc21	110%	–
CC1CNc2c(cccc2S(=O)(=O)N[C@@H](CCCN=C(N)N)C(=O)N2CC[C@@H](C)C[C@@H]2C(=O)O)C1 (stereo partly drawn)	99.3%	–
Cc1ccc(C(=O)Nc2ccc(CN3CCN(C)CC3)c(C(F)(F)F)c2)cc1C#Cc1cnc2cccnn12	–	8.3 nM (active)
O=C(O)[C@H](Cc1c[nH]c2ccccc12)N1C(=O)c2ccccc2C1=O	58.5%	–
O=C(/C=C\n1cnc(-c2cc(C(F)(F)F)cc(C(F)(F)F)c2)n1)NNc1cnccn1	–	934 nM (active)
Nc1nc(-c2nn(Cc3ccccc3F)c3ncccc23)nc(N)c1N1CCOCC1	88.5% [at 15.6 µM]	–
Cc1ccc(S(=O)(=O)Nc2nc3ccccc3nc2Nc2ccc3nsnc3c2)cc1	90.9% [at 15.6 µM]	–
CC(C)C[C@H](NC(=O)[C@H](CCc1ccccc1)NC(=O)CN1CCOCC1)C(=O)N[C@@H](Cc1ccccc1)C(=O)N[C@@H](CC(C)C)C(=O)[C@@]1(C)CO1	–	23.5 nM (active)
CC(=O)[C@H]1CC[C@H]2[C@@H]3CC=C4C[C@@H](O)CC[C@]4(C)[C@H]3CC[C@]12C	95.3%	–
Cc1ccsc1C(=CCCN1CCC[C@@H](C(=O)O)C1)c1sccc1C	94.5%	–
CN(CC(=O)N(Cc1ccc(C2CCCCC2)cc1)c1ccc(C(=O)O)c(O)c1)S(=O)(=O)c1c(F)c(F)c(F)c(F)c1F	–	6610 nM (active)
Cc1nc2cnc3ccc(C#Cc4cccnc4)cc3c2n1-c1ccc(C(C)(C)C#N)cc1	–	525 nM (active)
CCOC(=O)[C@@H](N)CCC(=O)N[C@@H](CSCc1ccccc1)C(=O)N[C@@H](C(=O)OCC)c1ccccc1	–	26300 nM (active)
O=c1ccn([C@@H]2O[C@H](CO)[C@H](O)[C@@H]2F)c(=O)[nH]1	106%	–
N#Cc1cc(NC(=O)Nc2nnc(-c3ccncc3)s2)ccc1-c1cn[nH]c1	101%	–
CC(C)C[C@H](NC(=O)CNC(=O)c1cc(Cl)ccc1Cl)B1OC(=O)CC(CC(=O)O)(C(=O)O)O1 (stereo partly drawn)	–	132 nM (active)
O=C(O)CCC1CCC(c2cc(F)ccc2F)(S(=O)(=O)c2ccc(Cl)cc2)CC1 (stereo not drawn)	55.4%	–
CC(C)C(C)C=CC(C)C1CCC2C3=CC=C4CC(O)CCC4(C)C3CCC21C (stereo not drawn)	98%	–
O=C(O)c1cn(-c2ccc(F)cc2)c2cc(N3CCNCC3)c(F)cc2c1=O	87.5%	–
CCc1cc(-c2n[nH]c(C)c2-c2ccc3c(c2)OCCO3)c(O)cc1O	–	14800 nM (active)
Nc1nc2[nH]cc(CCc3ccc(C(=O)N[C@@H](CCC(=O)O)C(=O)O)cc3)c2c(=O)[nH]1	108%	–
O=C1CN2Cc3c(ccc(Cl)c3Cl)N=C2N1	111%	–
C=C(C)[C@@H]1CC[C@]2(C)CC[C@]3(C)[C@H](CC[C@@H]4[C@@]5(C)CC[C@H](O)C(C)(C)[C@H]5CC[C@]43C)[C@@H]12	113%	–
Cc1c(C)c2c(c(C)c1O)CCC(C)(COc1ccc(CC3SC(=O)NC3=O)cc1)O2 (stereo not drawn)	–	18600 nM (active)
